# Screening results as filed in PubChem BioAssay.
# SARS PLP yeast – SARS-CoV PLP inhibition in yeast; S. cerevisiae expressing SARS-CoV PLpro, growth rescue; hit rate 0.19% among 330,000; Potency, µM (titrated, usually from 32.9 µM), for the others: at the top dose activity, positive = growth rescue, actives largely listed as activators; further: potency means the concentration at half of the fitted maximal effect; 0% is about no effect; nearly all actives have a fitted effect of over 55% in size
# LmPK inhibitor – blocks Leishmania mexicana pyruvate kinase activity; Q27686; purified LmPK, Kinase-Glo ATP luminescence, 1 h; Potency, µM (highest dose often 57.5 µM), for the others: at the highest dose activity change, negative = inhibition, hits mostly inhibitors; hit rate 0.37% among 290,000; active means well fitted curve in the direction sought with a large enough effect; inconclusive means small, poorly fitted or top-dose-only effect, or another doubt; inactive means no such curve, though single readings can be large; an effect the other way counts as inactive or inconclusive; further: potency means the concentration at half of the fitted maximal effect; on the % scale 0 is the no-effect control and ±100 the full control effect
# Target sequence (Q27686 whole entry, looked up): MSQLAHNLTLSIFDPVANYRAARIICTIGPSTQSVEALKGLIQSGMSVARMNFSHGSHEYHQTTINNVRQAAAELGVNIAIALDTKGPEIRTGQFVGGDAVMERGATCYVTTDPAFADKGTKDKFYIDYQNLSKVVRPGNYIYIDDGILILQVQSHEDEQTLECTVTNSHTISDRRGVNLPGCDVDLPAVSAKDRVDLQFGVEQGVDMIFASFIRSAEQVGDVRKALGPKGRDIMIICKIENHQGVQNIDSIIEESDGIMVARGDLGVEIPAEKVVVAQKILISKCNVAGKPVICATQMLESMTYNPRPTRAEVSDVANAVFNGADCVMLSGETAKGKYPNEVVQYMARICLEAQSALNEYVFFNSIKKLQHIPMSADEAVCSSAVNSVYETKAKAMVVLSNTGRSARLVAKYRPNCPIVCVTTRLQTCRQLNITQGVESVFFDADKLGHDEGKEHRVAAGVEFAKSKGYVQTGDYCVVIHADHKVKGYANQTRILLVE
#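 Kinase-Glo luminescence read after 1 h RT reaction of 0.1 nM LmPK with 0.5 mM PEP and 0.1 mM ADP. Activity scaled between uninhibited and enzyme-free controls.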
# NS1 inh – inhibitors of influenza NS1 protein function | Potency, µM (highest dose often 46.1 µM), without a hit: at the top dose activity, positive = more growth | hit rate 0.4% among 270,000; further: potency means the concentration at half of the fitted maximal effect; actives are rising curves; nearly all actives have a fitted effect of over 50% in size
#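 Compounds were scored for reversing the slow growth caused by influenza A NS1 in S. cerevisiae, measured by optical density at 600 nm. Assay medium contained 2% galactose at pH 6.0; NS1-free yeast of the same strain were the positive control.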
# Tb PYK inh – blocks Trypanosoma brucei pyruvate kinase | Q57TT1 | TbPYK enzyme, Kinase-Glo Plus ATP luminescence, 45 min | Potency, µM (doses to about 76.8 µM), for inactives: top-dose activity, negative = inhibition, actives largely listed as inhibitors | hit rate 0.12% among 410,000 | AID 624173; active means well fitted curve in the direction sought with a large enough effect; inconclusive means small, poorly fitted or top-dose-only effect, or another doubt; inactive means no such curve, though single readings can be large; an effect the other way counts as inactive or inconclusive; further: potency means the concentration at half of the fitted maximal effect; on the % scale 0 is the no-effect control and ±100 the full control effect; nearly all actives have a fitted effect of over 50% in size
#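 Readout: single end-point luminescence (Kinase-Glo Plus, 10 min). Reaction conditions were TbPYK/substrate plus 130 uM ADP, 45 min at RT, pH 7.2 TEA buffer. No-enzyme wells served as controls, and data were normalized before concentration-response fitting.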
# Cycloheximide cs – affects cycloheximide protein synthesis inhibition readout, counter-screen | max response, % | cell reporter, cycloheximide protein synthesis inhibition counterscreen | hit rate 12% among 300,000; in the data active means max response mostly above about 13%, no sharp cut-off; inactive means mostly below about 14%; further: read at 38.3 µM for the half of the compounds with a filed dose; 0% is about no effect
# Shiga inhibitor – inhibitors of Shiga toxin in Vero cells | inhibition, % at 38.7 µM | AID 2315 | Vero cells, Shiga toxin protein synthesis inhibition reporter | hit rate 9.2% among 290,000; in the data active means inhibition mostly above about 28%, no sharp cut-off; inactive means mostly below about 43%; further: 0% is about no effect
# NS1 inh valid – influenza NS1 function inhibition validation | shares compounds with NS1 inh | influenza NS1 function cell assay, 15-point titration | activity change, negative = inhibition, % at 32.9 µM | 1,400 tested, under 10 active; further: 0% is about no effect
# Flu PR8 replic – reduces influenza A/PR/8/34 replication in MDCK cells. virus titer (log TCID50), log10 TCID50 at 5 µM. MDCK infected influenza A/PR/8/34, virus titer TCID50; hits give low values. hit rate 30% among 95. shares compounds with NS1 inh; call rule not given here
# Numbers without * were called inactive; u = inconclusive; x = not tested or not shown; [ ] = dose if it differs, or a comment. The sample as a whole holds a higher share of hits than the screen did. Unless noted, the call rests on the fitted dose curve.
SMILES,SARS PLP yeast,LmPK inhibitor,NS1 inh,Tb PYK inh,Cycloheximide cs,Shiga inhibitor,NS1 inh valid,others
COCCN1CCn2c(nc3cc(NC(=O)c4ccc(OC)cc4)ccc32)C1,u,8.6%,12.6µM*,4.3%,7.0,13.7,12.8,Flu PR8 replic=8.33
O=C(NCCN1CCN(c2cccc(Cl)c2)CC1)Nc1ccccc1C(F)(F)F,x,x,x,2.9%,x,x,x,
Cc1nn(Cc2ccccc2Cl)c(Cl)c1C(=O)OCC(=O)NC(=O)NC1CCCCC1,-3.3%,-0.4%,22.4µM*,-11.8%,-1.4,3.4,-29.1,
CNC(=S)N1N=C(c2ccc(C)cc2)CC1c1ccc(OC)cc1 (stereo unspecified),1.9%,1.1%,-12.1%,-4.6%,-2.5,10.6,x,
COCCN1CCn2c(nc3cc(NC(=O)Cn4nc(C)c5ccccc5c4=O)ccc32)C1,-5.2%,1.0%,u,-5.3%,-1.3,-12.0,6.9,
FC(F)(F)c1cccc(NC(=S)N2CCN(c3cccc(C(F)(F)F)c3)CC2)c1,4.8%,3.5%,u,-4.1%,-5.7,32.1,30.8,
Cc1cc(C)cc(NC(=S)NCc2cccn2C)c1,3.9%,2.2%,10µM*,-2.9%,-3.1,-5.0,-5.9,
Cc1cc(C)cc(NC(=O)c2ccc(CSc3nnnn3C)cc2)c1,-7.8%,-4.7%,-3.2%,0.8%,-4.3,13.9,x,
CCN(CC)c1ccc2cc(-c3nc(-c4ccccc4)no3)c(=O)oc2c1,x,x,x,-7.3%,x,x,x,
COc1c(Cl)cc(Cl)cc1C(=O)Nc1ccc(C(=O)O)cc1,10.5%,-1.6%,-21.7%,u,1.6,1.8,x,
CCN(c1ccccc1)S(=O)(=O)c1ccc2c(c1)OCCO2,-8.5%,x,x,2.6%,x,x,x,
Fc1ccc(-c2csc(N3CCC(c4ccccc4)C3)n2)cc1 (stereo unspecified),0.8%,-3.2%,u,u,76.4*,93.7*,-25.4,
Cc1nc(-c2ccc(S(=O)(=O)NCc3ccc(N(C)C)cc3)cc2)co1,x,x,x,-2.5%,x,x,x,
Cn1c(O)c(C=NCc2ccco2)c(=O)n(C)c1=O,7.4%,7.2%,8.91µM*,2.3%,-2.0,-12.2,-13.5,
Cc1sc(NC(=O)c2sc3nc4c(C)cccc4cc3c2N)c(C#N)c1C,3.7%,-2.9%,u,-13.3%,18.9*,37.5*,4.8,
NN1C(=O)/C(=C2/Sc3ccccc3N2CCCS(=O)(=O)O)SC1=S,8.0%,-9.2%,2.6%,-5.1%,11.8,32.9,x,
COCCCNC(=O)C[C@H]1C[C@H](C(=O)N2CCCCC2)[C@@]2(CCc3ccccc3)c3[nH]c4cc(CCC(=O)N(C)C)ccc4c3CCN2C1=O,2.0%,x,x,-5.2%,x,x,x,
COc1ccc(/C(C)=N\NS(C)(=O)=O)c(OC)c1,14.1%,3.2%,u,2.4%,3.6,5.9,-3.5,
CC(=O)c1ccc(NC(=O)Nc2sc3nc4n(c(=O)c3c2C)CCC(C)CC4)cc1 (stereo unspecified),x,x,x,-1.0%,x,x,x,
CCCCOc1cccc(C(=O)Nc2ccc(S(=O)(=O)Nc3nnc(CC)s3)cc2)c1,-5.2%,-0.5%,8.91µM*,-12.7%,-2.3,-6.3,11.5,
CC1CCCCN1C(=O)COC(=O)CNC(=O)c1ccc(Cl)cc1Cl (stereo unspecified),-3.7%,x,x,-0.2%,x,x,x,
COc1ccc(NS(=O)(=O)c2ccc(N3CCCC3)c(NC(=S)Nc3ccc(SC(F)F)cc3)c2)cc1,-25.8%,-1.4%,8.91µM*,-17.7%,8.3,-4.1,u,
COc1ccc(-c2cn[nH]c2-c2ccc(OCc3ccc([N+](=O)[O-])cc3)cc2O)cc1OC,5.8%,6.8%,u,2.0%,1.3,-3.8,-14.4,
CC(C)OCCCn1c(SCC(N)=O)nc2c(sc3ccccc32)c1=O,x,x,x,-11.1%,x,x,x,
CCCn1c(-c2ccc(OC)cc2)nc2nc3ccccc3nc21,-8.1%,5.0%,-13.5%,-5.7%,11.0,3.4,x,
SMILES,SARS PLP yeast,LmPK inhibitor,NS1 inh,Tb PYK inh,Cycloheximide cs,Shiga inhibitor,NS1 inh valid,others
OCCN(CCO)c1ccc(C(c2ccc(Cl)cc2)c2ccc(N(CCO)CCO)cc2Cl)c(Cl)c1,12.0%,6.1%,14.1µM*,-2.5%,-3.9,1.6,7.9,
Cc1cccc(NC(=O)CSc2nnc(CNC(=O)c3c(F)cccc3Cl)o2)c1C,x,x,x,2.3%,x,x,x,
COc1ccc(-n2c(SC(C)C(=O)Nc3ccc(NC(C)=O)cc3)nc3ccccc3c2=O)cc1OC (stereo unspecified),-2.0%,9.0%,8.5%,-2.2%,0.9,-6.8,x,
c1cc2c(cc1Nc1nc(-c3ccc4c(c3)OCO4)cs1)OCCO2,1.2%,-0.5%,7.08µM*,-8.8%,63.5*,77.5*,-12.5,
Cc1cc(C)cc(NS(=O)(=O)c2ccc(NC(=S)NC(=O)c3cccs3)cc2)c1,3.2%,-0.4%,12.6µM*,-14.3%,7.8,17.6,-33.0,
CCOc1ccc(-c2nc3c(c(SCC(=O)N4CCCCC4)n2)Cc2cccc(OC)c2O3)cc1,x,x,x,-5.2%,x,x,x,
CC1=C(SCc2ccccc2)C(=O)c2ccccc2C1=O,x,x,x,-16.3%,x,x,x,
O=S1(=O)CC(N2CCN(CCO)CC2)CN1C1CCCCC1 (stereo unspecified),x,x,x,0.6%,x,x,x,
Cc1ccc(-n2c(SCC(=O)Nc3ccc4c5c(cccc35)CC4)nc(O)c(C)c2=O)cc1,3.3%,-0.4%,7.94µM*,6.5%,4.2,7.3,37.7,
O=C(/C=C/c1ccc(Cl)c([N+](=O)[O-])c1)Nc1cccc(NC(=O)c2ccco2)c1,2.9%,1.9%,17.8µM*,-2.7%,36.0*,66.9*,8.1,
COc1ccc(C(=O)/C=C/c2cn(CC(O)CN3CCc4ccccc43)c3ccccc23)cc1OC (stereo unspecified),x,x,x,-5.8%,x,x,x,
COc1ccc(OC)c(S(=O)(=O)N2CCCC2C(=O)N2CCc3ccccc3C2)c1 (stereo unspecified),1.6%,0.8%,u,0.1%,-6.7,-1.8,u,
Cc1cccc(NC(=O)NCc2ccc3c(c2)cc(C)n3C)c1,-15.0%,0.2%,11.2µM*,-2.3%,11.6,18.1,12.7,
O=C(COC(=O)c1cc(-c2cccs2)nn1-c1ccccc1)Nc1ccc(Cl)c([N+](=O)[O-])c1,-9.9%,5.8%,11.2µM*,-1.4%,-3.0,-9.1,-14.7,
CCOC(=O)C1=C(C)N=C2SC(C(=O)OC)=CC(=O)N2C1c1cccc(OC)c1 (stereo unspecified),-11.3%,-2.0%,14.1µM*,-2.1%,-2.5,-2.7,-19.0,
